The record followed here is the supplement of paper PMC10941209.

This experiment has as its system Toxoplasma gondii RH 2F1 tachyzoites (intracellular in HFF). Briefly: parasite survival relative to DMSO control; higher = less antiparasitic activity, active = 20 or less. The note with it: 1 µM; 72 h. In short, it runs like this:
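Parasite survival was taken as the CPRG signal relative to DMSO-treated infected wells, given as a percentage. To obtain it, HFF cells (5 × 10^3 cells/well, 96-well plates) were infected for 3 h in D2 medium with 5 × 10^3 β-galactosidase-expressing Toxoplasma gondii RH-2F1 tachyzoites, then exposed to compound at 1 μM for 72 h at 37°C in 5% CO2. Absorbance at 570 nm was measured 30 min after CPRG was added to lysed cells, and 2 or more biological replicates were run.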

Molecules are shown by their SMILES. Unmarked numbers belong to inactive results.

In the case of `OCCCCn1cnc2c(O)nc(NCc3ccc(Cl)c(Cl)c3)nc21`, the parasite survival was 59.7%.
The figure for `OC1O[C@H](CSc2ccc(F)cc2)[C@@H](O)[C@H]1O` (stereo not given in full) is 49.9%; for `O=C1C=C(c2ccccc2)S(=O)(=O)c2ccccc21` it is 44.4%.
The same measure for `COc1cc(C(C(=O)NC2CCCCC2)N(C(=O)Cc2c[nH]c3ccccc23)c2ccc(C(C)C)cc2)cc(OC)c1OC` (stereo not given): 46.5%; for `COc1ccc2nc(-c3ccccc3)cc(O)c2c1`: 6.87% (active).
`CN(O)C(=O)c1cc2c(CN3CCC[C@H]3C(N)=O)cn(Cc3ccc(F)cc3)c2cn1`: the parasite survival was 76.7%.
Regarding `Clc1cc2nc(C3CCNCC3)n(Cc3ccc(CNCCc4c[nH]cn4)cc3)c2cc1Cl`, the parasite survival was 66.5%.
The figure for `CC(C)=CCC/C(C)=C/CNCCNC1C2CC3CC(C2)CC1C3` (stereo not given) is 8.85% (active); for `NC(=O)c1[nH]c2ccc(S(N)(=O)=O)cc2c1-c1ccccc1` it is 72.1%; for `[N-]=[N+]=N[C@H]1C[C@H](n2ccc(=O)[nH]c2=O)O[C@@H]1CO` it is 73.1%.
`CC1(C)CC(NC(=O)C(=O)Nc2ccc(Cl)cc2)CC(C)(C)N1`: the parasite survival was 69.9%.
Regarding `Cc1ncc([N+](=O)[O-])n1CC(C)O` (stereo not given), the parasite survival is 48.2%.
With `C[C@@H]1O[C@@H]1P(=O)(O)O`, the parasite survival is 46.3%.
Take `COc1ccc2c(c1)cc(CNC(=O)c1cc3ccccc3o1)n2CC(=O)O`: the parasite survival was 64.2%.
The figure for `NC1C2CC3CC(C2)CC1C3` (stereo not given) is 68.3%.
For `Nc1cccc(-c2nc(N)nc(NC3Cc4ccccc4C3)n2)c1`, the parasite survival was 42.3%.
As for `Cc1ccc(C)c(OCCCCCCN2C[C@H](O)[C@@H](O)[C@H](O)[C@H]2CO)c1`, the parasite survival was 62.8%.
The same measure for `COc1cc(NC(=O)CN2C(=O)NC(c3ccccc3)(c3ccccc3)C2=O)cc(OC)c1`: 49.2%; for `NC(=O)c1ccccc1NC(=O)c1ccc(C(=O)Nc2ccccc2C(N)=O)cc1`: 39.5%.
For `O=C(NCCN1CCCCC1)c1cccc(C(F)(F)F)c1`, the parasite survival was 67.5%.
The same measure for `CC(C)(C)OC(=O)NCc1ccc(C(=O)N[C@H]2CCOC2=O)cc1`: 35%; for `O=C(Cn1cnc2ccccc2c1=O)Nc1ccccc1`: 57.7%.
As to `Nc1ccc(-c2nc3cc(C(F)(F)F)ccc3n2C23CC4CC(CC(C4)C2)C3)cc1`, the parasite survival is 53%.
The figure for `CN1C(=O)C(c2ccccc2)C(=O)N(c2ccccc2)c2cc(C(F)(F)F)ccc21` (stereo not given) is 79.5%; for `O=C(c1ccc(F)cc1)N1CCN2C(=O)c3ccccc3C12c1ccccc1` (stereo not given) it is 64.9%.
Take `O=S(=O)(Nc1ccccc1)c1ccc(NC(=S)Nc2ccccc2)cc1`: the parasite survival is 47.2%.
The same measure for `CCOc1noc2cc(OCCC3CCN(c4ccc(C)nn4)CC3)ccc12`: 45%.
The figure for `O=C(CCCC(F)(F)F)N1CCC(c2nc(-c3nccs3)no2)CC1` is 68%; for `Nc1ccc2oc(=O)ccc2c1I` it is 80.5%; for `OC(Cn1cncn1)(Cn1cncn1)c1ccc(F)cc1F` it is 46%.
The same measure for `O=[N+]([O-])c1cn(Cc2nc(O)nc(O)c2Br)cn1`: 58.1%; for `CCc1cc(Nc2cc(=O)n(CCN3CCN(C(=O)c4ccccc4)CC3)c(=O)[nH]2)ccc1C`: 26%; for `CN(C(=O)C1(c2ccc(Cl)cc2)CCC1)c1ccccc1`: 83.6%.
Consider `COc1ccc(CNC(=O)C2CCN([C@H](C)c3cccc4ccccc34)CC2)cc1`, for which the parasite survival was 52%.
The same measure for `Oc1c(C(Nc2nc3ccccc3s2)c2ccc(OC(F)F)cc2)ccc2cccnc12` (stereo not given): 4.28% (active).
The figure for `C=C(C)n1c(=O)n(Cc2ccccc2C)c2ccccc21` is 44.5%; for `CS(=O)(=O)c1ccc(Oc2ccc(Cl)cc2)cc1` it is 54.5%; for `Cc1nc(Nc2ccc(F)cc2)nc(N2CCc3ccccc3C2C)c1C` (stereo not given) it is 20.5%.
The figure for `O=C(CP(=O)(O)O)NCCc1cccc(Oc2ccccc2)c1` is 40.8%; for `N#C/C(=C1/SC[C@H](c2ccc(Cl)cc2Cl)S1)n1ccnc1` it is 41.2%.
